# KB-3-1 tox: KB-3-1 parental cell cytotoxicity. 400,000 compounds, 1.4% hits. Potency, µM (series often up to 46.1 µM), most hits filed as cytotoxic. KB-3-1 viability, CellTiter-Glo ATP luminescence, 72 h; also: % is scaled to controls: 0 for no effect and ±100 for the full control effect; nearly all actives have a fitted effect of over 60% in size
#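 Using CellTiter-Glo luminescence, growth of non-resistant KB-3-1 adenocarcinoma cells is assessed 72 h after pin-tool compound addition at 37 °C. Normalized responses across the concentration series yield fitted curves.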
# KB-V1 MDR tox: kills drug-selected multidrug resistant KB-V1 cells; KB-V1 MDR cells viability, CellTiter-Glo, 72 h; Potency, µM (titrated, usually from 46.1 µM), most hits filed as cytotoxic; 400,000 compounds, 3.4% hits; AID 1347076; also: % is scaled to controls: 0 for no effect and ±100 for the full control effect; nearly all actives have a fitted effect of over 60% in size
#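 Cytotoxicity via CellTiter-Glo luminescence after 72 h compound exposure at 37 degrees C. Cells: drug-selected KB-V1 line, DMEM phenol-red free plus 10% FBS. Compounds tested at multiple concentrations; normalized data fitted to concentration-effect curves.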
# HT1080 IDH1KD tx: kills HT-1080 cells with IDH1 knockdown | HT-1080 IDH1 knockdown viability, ATP luminescence, 48 h | Potency, µM (top dose mostly 46.1 µM), for inactives: at the top dose activity, negative = toxicity, usual class: cytotoxic | 360,000 compounds, 2% hits | AID 686971;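 also: 0% = DMSO wells and -100% = cell-free medium wells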
#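 % activity derives from luminescence (CellTiter-Glo), normalised to DMSO and no-cell wells. HT-1080-IDH1KD cells, 750/well, had 48 h compound exposure at 37 °C.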
# HT1080NT lethal: kills 2HG-producing HT-1080-NT fibrosarcoma cells; 360,000 compounds, 1.6% hits; HT-1080-NT fibrosarcoma viability, CellTiter-Glo ATP luminescence, 48 h; Potency, µM (doses to about 46.1 µM), without a hit: at the top dose activity, negative = less viability, usual class: cytotoxic;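 also: NT is the 2HG producing partner of a matched IDH1 knockdown line; 0% = DMSO-treated cells and -100% = media-only wells without cells; nearly all actives have a fitted effect of over 55% in size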
#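 HT-1080-NT fibrosarcoma cells (2HG-overproducing), 750 cells/well in RPMI with 5% FBS, dosed after 2 h and incubated 48 h at 37C. CellTiter-Glo luminescence normalized to DMSO and no-cell wells; concentration-response curves fitted and classed.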
# SW480 rereplic: DNA re-replication induction in SW480 cells. Potency, µM (titrated, usually from 46.1 µM), inactives show at the top dose re-replication activation, usual class: activators. 340,000 compounds, 1.8% hits. SW480 DNA re-replication, Hoechst DNA content imaging, 48 h; also: % of control where 0% means no effect; nearly all actives have a fitted effect of over 55% in size
#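 SW480 cells exposed to compounds for 48 hr at 37 C, 5% CO2, then Hoechst-stained 40 min. Nuclear DNA content imaged by fluorescence scanning (405 nm excitation, 500-530 nm emission); re-replication scored as increased high-intensity nuclei.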
# MCF10A rerep: induces DNA re-replication in MCF 10a normal breast cells | MCF 10A DNA re-replication, Hoechst nuclear intensity, 48 h | Potency, µM (doses to about 46.1 µM), without a hit: top-dose activity, positive = re-replication, most hits filed as activators | 350,000 compounds, 2.9% hits; also: % of control where 0% means no effect; nearly all actives have a fitted effect of over 50% in size
# The depositor's hits bear a star; i = inactive; ? = inconclusive; nt = not tested or not shown; [ ] = dose if it differs, or a comment. A selection: hits, their analogues and other compounds. The true share with any hit is near 7.9%. Calls follow the shape of the dose curve; as a rule, active = well fitted curve in the direction sought with a large enough effect; inconclusive = small, poorly fitted or top-dose-only effect, or another doubt; inactive = no such curve, though single readings can be large; an effect the other way counts as inactive or inconclusive. Potency is read from the fitted curve at half-maximal effect.
SMILES,KB-3-1 tox,KB-V1 MDR tox,HT1080 IDH1KD tx,HT1080NT lethal,SW480 rereplic,MCF10A rerep
Cc1cc(Cl)ccc1N=C1N=C(N)c2ccccc21,i,i,?,23µM*,5%,?
O=C(Nc1cccc(Cl)c1)OCCOc1ccccc1,i,i,0%,7%,-6%,6%
CCOC(=O)N1CCN(C(=O)CSc2nc(=O)n3ccccc3n2)CC1,i,i,-3%,0%,-16%,5%
CC(=O)Nc1ccc(S(=O)(=O)NCC(=O)OCC(=O)NNC(=O)c2ccccc2)cc1,i,i,-1%,3%,-18%,-2%
CNCCC=C1c2ccccc2CCc2ccccc21,i,21µM*,?,23µM*,-77%,?
Cc1ccc(C)c(N2CCN(C(=O)c3ccc4c(Cl)c5c(nc4c3)CCCC5)CC2)c1,i,i,nt,nt,nt,nt
CCCCOC(=O)c1cc(=O)[nH]c2ccccc12,i,5.8µM*,-3%,9%,-2%,0%
COc1ccccc1-n1cc([C@@H]2C[C@H]3CN(c4ccccc4)C(=O)[C@]34CCCN24)cn1,i,7.3µM*,5.8µM*,?,8.2µM*,2.6µM*
COc1cc(OC)c(CN2CCc3c([nH]c4ccccc34)C2)cc1Br,?,i,?,16µM*,-14%,8%
C=CCNc1nnc(SC2CC(=O)N(c3ccc(OC)cc3)C2=O)s1 (stereo not given),i,i,?,?,7%,5.8µM*
Cc1cccc(C)c1NC(=O)Cn1c(=O)n(CCC(=O)NCc2ccco2)c(=O)c2sccc21,i,i,1%,14%,2%,-24%
O=C(CCS(=O)(=O)c1ccc(F)cc1)Nc1nnc(-c2cccs2)o1,i,i,-17%,2%,?,?
CC(=NNc1ccc2ccccc2n1)c1ccccc1O,i,4.1µM*,0%,3%,?,?
CCc1ccc(-c2cc(C(F)(F)F)n3nc(C(=O)Nc4c(C)nn(Cc5ccccc5Cl)c4C)cc3n2)s1,i,?,-7%,17%,10µM*,3.3µM*
Cn1cnc(Sc2ncnc3nc[nH]c23)c1[N+](=O)[O-],?,?,18µM*,?,13%,?
Cc1cccc(C)c1NC(=O)CN(C)C(=O)c1cccc(-n2cccc2)c1,i,i,-8%,0%,-81%,7%
C=CCn1c(SCC(=O)Nc2ccccc2OC)nnc1-c1ccccn1,?,?,?,?,18µM*,?
COc1ccc(-c2cnc3c(NC=O)cc(-c4ccc(C(=O)N5CCOCC5)cc4)cn23)cc1OC,?,?,21µM*,?,nt,nt
S=C(NCCSCc1ccccc1Cl)Nc1ccccc1,i,?,?,-16%,-1%,13µM*
Cc1cccc[n+]1CC(=O)c1ccc(Cl)cc1,i,i,6%,8%,-6%,3%
CN(C)c1ccc(-c2ccnc3c2CC(C)(C(=O)Nc2cccc(N(C)C)c2)O3)cc1 (stereo not given),i,i,12%,17%,nt,nt
O=c1c2ccsc2ncn1Cc1ccccc1F,i,i,0%,-1%,0%,-5%
COc1cc(S(=O)(=O)N2CCC(O)(c3cccc(C(F)(F)F)c3)CC2)ccc1-n1cnnn1,i,?,?,?,?,7.3µM*
c1cc2cc(CNc3nc(NCC4CC4)nc4ccsc34)ccc2o1,i,?,13µM*,?,nt,nt
COc1cc2c(cc1OC)C(C)N(C(=O)c1cccs1)CC2 (stereo not given),i,?,-13%,-11%,13%,17%
CC1(C)CC(=O)C(C=Nc2ccc(N)cc2)=C(O)C1,i,i,-4%,0%,?,0.65µM*
